The source of these data is PubChem BioAssay (NCI).

Values joined by “and” are separate entries in the source; they are usually repeats but may differ in a detail not shown here. Equal values may be shown once. This is part of a sample that, as a whole, favours compounds with a hit. Of some 83,000 tested, about 20% had one in any assay.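 How to read the values: 0–100, growth inhibition (40 = 60% inhibited); 0, no net growth; -100 to 0, cell death (-40 = 40% of starting cells died; -100 = all dead).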 Active and inactive are the calls of the source. Rule for the calls: active = growth percent below 10; inactive = the rest.

Among the test systems are NCI-H23 lung; NCI-H226 lung; NCI-H322M lung; HOP-62 NSCLC; NCI-H460 lung; HOP-92 NSCLC; NCI-H522 lung; A549/ATCC NSCLC; 786-0 renal; COLO 205 colon; DU-145 prostate; K-562 leukemia; MALME-3M melanoma; MDA-MB-231 breast; RXF 393 renal; SF-268 CNS; SF-295 CNS; SF-539 CNS; UACC-257 melanoma; M14 melanoma.
Common to all, as to test: NCI-60 one-dose screen, 48 h (100 = growth as untreated, 0 = no growth, -100 = all killed)
Details in all cases: 10 µM unless noted

On to `CCOC(=O)C1=CC(=O)CC(C)(C)O1`, for which the growth with NCI-H23 lung was 104% (inactive) and 107% (inactive); in the assay on NCI-H226 lung, 114% (inactive) and 95.3% (inactive); with NCI-H322M lung, 99.2% (inactive) and 125% (inactive); in the assay with HOP-62 NSCLC, 109% (inactive) and 107% (inactive); with NCI-H460 lung it was 107% (inactive) and 109% (inactive); in the assay on HOP-92 NSCLC it was 93.5% (inactive) and 97.1% (inactive). The growth with NCI-H522 lung was 79.7% (inactive) and 96.2% (inactive); in the assay on A549/ATCC NSCLC it was 119% (inactive) and 81.9% (inactive); with 786-0 renal, 110% (inactive) and 116% (inactive); in the assay on COLO 205 colon, 105% (inactive) and 111% (inactive); in the assay on DU-145 prostate, 123% (inactive) and 110% (inactive); in the assay on K-562 leukemia, 42% (inactive) and 104% (inactive). In addition, the growth in the assay on MALME-3M melanoma was 112% (inactive) and 110% (inactive); in the assay on MDA-MB-231 breast, 114% (inactive) and 106% (inactive); with RXF 393 renal, 118% (inactive) and 114% (inactive); in the assay with SF-268 CNS, 108% (inactive) and 103% (inactive); with SF-295 CNS, 125% (inactive) and 114% (inactive); in the assay on SF-539 CNS it was 110% (inactive) and 109% (inactive). The growth was 106% (inactive) and 95.7% (inactive) in the assay with UACC-257 melanoma; 99.6% (inactive) and 112% (inactive) in the assay with M14 melanoma.

Turning to `Nc1c(S(=O)(=O)O)cc(Br)c2c1C(=O)c1ccccc1C2=O`, the growth was 103% (inactive) in the assay with NCI-H23 lung; 98.2% (inactive) and 99.6% (inactive) in the assay with NCI-H226 lung; 95.6% (inactive) and 106% (inactive) in the assay with NCI-H322M lung; 88.1% (inactive) and 111% (inactive) in the assay on HOP-62 NSCLC; 102% (inactive) and 106% (inactive) with NCI-H460 lung; 73.4% (inactive) with HOP-92 NSCLC. Moreover, the growth in the assay on NCI-H522 lung was 83% (inactive); in the assay with A549/ATCC NSCLC, 104% (inactive); in the assay on 786-0 renal, 106% (inactive) and 110% (inactive); with COLO 205 colon, 97.5% (inactive) and 106% (inactive); in the assay on DU-145 prostate, 106% (inactive) and 116% (inactive); with K-562 leukemia it was 101% (inactive) and 96.6% (inactive). Moreover, the growth is 97.6% (inactive) and 116% (inactive) with MALME-3M melanoma; 115% (inactive) and 107% (inactive) with MDA-MB-231 breast; 111% (inactive) and 98.7% (inactive) with RXF 393 renal; 102% (inactive) and 106% (inactive) in the assay with SF-268 CNS; 104% (inactive) and 100% (inactive) in the assay with SF-295 CNS; 104% (inactive) and 101% (inactive) in the assay on SF-539 CNS. In addition, the growth is 83.3% (inactive) in the assay with UACC-257 melanoma; 117% (inactive) and 110% (inactive) with M14 melanoma.

Turning to `COC1C(OC(N)=O)C(O)C(Oc2ccc3c(O)c(NC(=O)c4ccc(O)c(CC=C(C)C)c4)c(=O)oc3c2C)OC1(C)C` (centres undefined), the growth in the assay on NCI-H23 lung is 104% (inactive) and 93.7% (inactive); with NCI-H226 lung, 104% (inactive) and 90.5% (inactive); in the assay with NCI-H322M lung, 105% (inactive) and 102% (inactive); with HOP-62 NSCLC, 101% (inactive) and 98.5% (inactive); with NCI-H460 lung, 116% (inactive) and 94.9% (inactive); in the assay on HOP-92 NSCLC, 78.6% (inactive). In addition, the growth in the assay on NCI-H522 lung is 44.3% (inactive) and 131% (inactive); in the assay on A549/ATCC NSCLC, 105% (inactive) and 103% (inactive); in the assay with 786-0 renal, 94.2% (inactive) and 101% (inactive); with COLO 205 colon it was 108% (inactive) and 104% (inactive); with DU-145 prostate, 106% (inactive) and 105% (inactive); in the assay with K-562 leukemia it was 79.4% (inactive) and 116% (inactive). The growth with MALME-3M melanoma is 121% (inactive) and 101% (inactive); with MDA-MB-231 breast it was 108% (inactive) and 88.2% (inactive); in the assay with RXF 393 renal it was 104% (inactive) and 98.2% (inactive); in the assay with SF-268 CNS, 104% (inactive) and 97.1% (inactive); with SF-295 CNS, 92.7% (inactive) and 94.9% (inactive); in the assay with SF-539 CNS it was 98% (inactive) and 97.1% (inactive). In addition, the growth in the assay on UACC-257 melanoma was 104% (inactive) and 101% (inactive); with M14 melanoma, 102% (inactive) and 99.2% (inactive).

For `CCOP(C)(=O)/C(Cc1ccc(OC)c(OC)c1)=N\O` (centres undefined), the growth was 97.1% (inactive) with NCI-H23 lung; 96% (inactive) in the assay with NCI-H226 lung; 90.5% (inactive) in the assay with NCI-H322M lung; 98.7% (inactive) with HOP-62 NSCLC; 105% (inactive) in the assay with NCI-H460 lung; 100% (inactive) with HOP-92 NSCLC. Further, the growth in the assay with NCI-H522 lung is 102% (inactive); in the assay with A549/ATCC NSCLC it was 108% (inactive); with 786-0 renal it was 103% (inactive); in the assay on COLO 205 colon, 112% (inactive); with DU-145 prostate, 116% (inactive); with K-562 leukemia it was 101% (inactive). The growth in the assay on MALME-3M melanoma was 98.5% (inactive); in the assay with MDA-MB-231 breast, 109% (inactive); in the assay with RXF 393 renal, 113% (inactive); in the assay with SF-268 CNS, 102% (inactive); in the assay on SF-295 CNS, 100% (inactive); with SF-539 CNS, 100% (inactive). The results for the growth in the assay on UACC-257 melanoma and in the assay with M14 melanoma were 113% (inactive) and 108% (inactive), respectively.

As to `O=C1c2ccccc2CN1c1ccccc1`, the growth in the assay with NCI-H23 lung was 94.2% (inactive); in the assay with NCI-H226 lung it was 98.8% (inactive); with NCI-H322M lung it was 107% (inactive); with HOP-62 NSCLC, 107% (inactive); in the assay on NCI-H460 lung, 103% (inactive); in the assay with HOP-92 NSCLC it was 104% (inactive). Further, the growth was 74.7% (inactive) in the assay on NCI-H522 lung; 94.7% (inactive) in the assay on 786-0 renal; 105% (inactive) in the assay on COLO 205 colon; 115% (inactive) in the assay on DU-145 prostate; 94.2% (inactive) in the assay with K-562 leukemia; 118% (inactive) with MALME-3M melanoma. Also, the growth in the assay on MDA-MB-231 breast was 95.4% (inactive); in the assay on RXF 393 renal it was 105% (inactive); in the assay on SF-268 CNS, 107% (inactive); in the assay with SF-295 CNS, 104% (inactive); in the assay with SF-539 CNS, 102% (inactive); with UACC-257 melanoma, 103% (inactive). Moreover, in the assay with M14 melanoma, the growth is 100% (inactive).

For the compound `COc1ccc(C(=O)C(O)c2ccc(OC)cc2)cc1` (centres undefined), the growth with NCI-H23 lung is 98.4% (inactive) and 92.7% (inactive); in the assay with NCI-H226 lung, 92.5% (inactive) and 96.2% (inactive); in the assay on NCI-H322M lung, 96.6% (inactive) and 102% (inactive); with HOP-62 NSCLC, 109% (inactive) and 108% (inactive); in the assay on NCI-H460 lung it was 104% (inactive) and 105% (inactive); with HOP-92 NSCLC, 96.2% (inactive). For the same compound, the growth in the assay on NCI-H522 lung was 102% (inactive); with A549/ATCC NSCLC it was 109% (inactive) and 103% (inactive); in the assay with 786-0 renal, 103% (inactive); in the assay on COLO 205 colon, 110% (inactive) and 108% (inactive); in the assay on DU-145 prostate, 110% (inactive) and 103% (inactive); with K-562 leukemia it was 101% (inactive) and 103% (inactive). In addition, the growth in the assay with MALME-3M melanoma is 92.2% (inactive) and 103% (inactive); in the assay on MDA-MB-231 breast, 104% (inactive) and 112% (inactive); with RXF 393 renal it was 125% (inactive) and 103% (inactive); in the assay on SF-268 CNS it was 103% (inactive) and 101% (inactive); with SF-295 CNS, 104% (inactive) and 107% (inactive); in the assay with SF-539 CNS, 105% (inactive) and 103% (inactive). The growth in the assay with UACC-257 melanoma was 104% (inactive) and 101% (inactive); in the assay on M14 melanoma, 101% (inactive) and 99.9% (inactive).

Consider `Nc1nc(=S)c2[nH]cnc2[nH]1`, for which the growth was 17.6% (inactive) and 161% (inactive) in the assay with NCI-H23 lung; 39% (inactive) and 37.4% (inactive) in the assay on NCI-H226 lung; 39.2% (inactive) and 85.7% (inactive) in the assay with NCI-H322M lung; 16.5% (inactive) and 18% (inactive) in the assay with HOP-62 NSCLC; 3.77% (active) and 6.79% (active) in the assay with NCI-H460 lung; -2.57% (active) in the assay with HOP-92 NSCLC. The growth in the assay with NCI-H522 lung is -4.74% (active) and 7.57% (active); in the assay on A549/ATCC NSCLC, 31.7% (inactive) and 2.46% (active); with 786-0 renal, 17.2% (inactive) and 9.97% (active); in the assay with COLO 205 colon it was -27.5% (active) and 7.45% (active); in the assay on DU-145 prostate, 21.3% (inactive) and 21% (inactive); in the assay with K-562 leukemia, 9.77% (active) and -2.79% (active). Further, the growth is 21.6% (inactive) and 35.7% (inactive) in the assay with MALME-3M melanoma; 32.9% (inactive) and 29.4% (inactive) in the assay on MDA-MB-231 breast; 5.3% (active) and -2.73% (active) in the assay with RXF 393 renal; 17.8% (inactive) and 26.3% (inactive) with SF-268 CNS; 25.6% (inactive) and 19% (inactive) in the assay on SF-295 CNS; 7.88% (active) in the assay on SF-539 CNS. In addition, the growth is 41.4% (inactive) and 24.2% (inactive) in the assay with UACC-257 melanoma; 5.54% (active) in the assay on M14 melanoma.
